RXFP1 agonist = RXFP1 (human) receptor agonism | 370,000 tested, 0.3% active | HEK293T-RXFP1 cAMP TR-FRET, 30 min; response scale: percent of porcine relaxin response, buffer zero | Potency, µM (top dose mostly 57.5 µM), usual class: activators; also: nearly all actives have a fitted effect of over 60% in size
Target sequence (Q9HBX9 whole entry, looked up): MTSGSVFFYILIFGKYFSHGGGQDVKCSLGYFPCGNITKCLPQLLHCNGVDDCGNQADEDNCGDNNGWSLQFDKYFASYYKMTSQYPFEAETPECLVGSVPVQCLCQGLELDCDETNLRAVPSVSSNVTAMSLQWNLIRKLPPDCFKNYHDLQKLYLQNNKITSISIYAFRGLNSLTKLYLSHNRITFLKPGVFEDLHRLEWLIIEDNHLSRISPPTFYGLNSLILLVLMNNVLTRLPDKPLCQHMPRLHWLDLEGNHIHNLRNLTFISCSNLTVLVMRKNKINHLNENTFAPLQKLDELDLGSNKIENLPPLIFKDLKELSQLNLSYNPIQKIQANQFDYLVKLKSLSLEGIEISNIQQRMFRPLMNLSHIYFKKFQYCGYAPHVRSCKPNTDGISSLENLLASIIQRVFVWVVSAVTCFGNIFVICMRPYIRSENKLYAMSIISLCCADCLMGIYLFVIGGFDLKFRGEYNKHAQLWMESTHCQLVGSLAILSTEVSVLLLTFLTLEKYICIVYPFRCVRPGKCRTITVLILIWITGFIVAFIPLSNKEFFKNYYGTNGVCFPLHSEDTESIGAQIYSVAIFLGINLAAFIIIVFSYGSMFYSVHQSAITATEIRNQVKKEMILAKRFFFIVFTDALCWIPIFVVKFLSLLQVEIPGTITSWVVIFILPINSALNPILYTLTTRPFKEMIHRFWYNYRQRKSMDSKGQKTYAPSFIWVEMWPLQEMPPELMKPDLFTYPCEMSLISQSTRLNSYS
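Agonist response is measured as cAMP accumulation in an RXFP1-transfected HEK293T line under PDE4 inhibition. Values are scaled between buffer-only and 29 nM porcine relaxin, and EC50s come from standard Hill equation fits.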
PTHR1 agonist = agonists of human PTHR1 parathyroid hormone receptor. HEK293 GP2 PTHR1 cells, GloSensor cAMP luminescence, 1 h. 410,000 tested, 0.075% active. Potency, µM (titrated, usually from 115 µM), actives largely listed as activators. Q03431. AID 743266; also: nearly all actives have a fitted effect of over 55% in size
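HEK-293-derived GP2 cells expressing PTHR1 and a GloSensor cAMP reporter, 3,000/well, plated overnight, given luciferin plus IBMX (each 0.5 mM as added) for 1 h at 37 °C, then compound for 1 h at 37 °C. Luminescence was read after 15 min at room temperature.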
gsp antag = gsp mutant antagonism | gsp-mutant cells, cAMP HTRF, 30 min | Potency, µM (series often up to 76.9 µM), most hits filed as inhibitors | 340,000 tested, 0.4% active; calls by dose curve; cell line not stated here;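 also: intracellular cAMP measured with PDE inhibitor Ro 20-1724 present during compound exposure; nearly all actives have a fitted effect of over 65% in size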
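HTRF cAMP read-out (cAMP-d2 plus anti-cAMP antibody-K in lysis buffer, 30 min RT). Before lysis, cells are exposed to compounds with […] for 30 min at 37C in DPBS containing Ca/Mg, BSA and Tween 20.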
gsp ag = gsp mutant agonism; gsp mutant cells, cAMP HTRF, 30 min; Potency, µM (top dose mostly 76.9 µM), most hits filed as activators; 340,000 tested, 0.13% active; AID 624287; active = well fitted activation curve with a large enough effect; inconclusive = small, poorly fitted or top-dose-only effect, or another doubt; inactive = no such curve, though single readings can be large or run the other way; cell line not stated here;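 also: phosphodiesterase inhibitor Ro 20-1724 added with compounds to block cAMP breakdown; nearly all actives have a fitted effect of over 60% in size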
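Cells stably selected in G418 were plated at 2000/well, grown 16-24 hr, then given compounds in DMSO with the PDE inhibitor […] (300 uM solution added) for 30 min at 37C; cAMP was read by HTRF.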
RXFP1 antagonist = antagonists of human relaxin receptor RXFP1. Q9HBX9. HEK293-RXFP1, relaxin-stimulated cAMP HTRF, 30 min; hits give low values. activity change, negative = inhibition, % at 57.5 µM. 350,000 tested, 0.59% active;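 active = activity change of -60% or lower, but not beyond a set lower limit; inconclusive = change between -60% and -40%, or beyond the set limit; inactive = change above -40%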
Hits are given with their value; i = inactive; ? = inconclusive; nt = not tested or not shown; [ ] = another dose, or the depositor's remark. In the library only some 1% were active in any assay of this set; here they are far more common. Unless noted, calls follow the shape of the dose curve; as a rule, active = well fitted curve in the direction sought with a large enough effect; inconclusive = small, poorly fitted or top-dose-only effect, or another doubt; inactive = no such curve, though single readings can be large; an effect the other way counts as inactive or inconclusive.

SMILES | RXFP1 agonist | PTHR1 agonist | gsp antag | gsp ag | RXFP1 antagonist
Cc1ccc(-n2ncc3c(NC4CCCCCC4)ncnc32)cc1 | i | i | nt | nt | i
CC1CCN(C(=O)C2CCCN2S(=O)(=O)c2ccc(Cl)cc2)CC1 (centres undefined) | i | i | i | i | i
COc1ccc2[nH]c3c(=O)n(Cc4ccc(C(=O)NCC5CCCO5)cc4)c(=S)[nH]c3c2c1 (centres undefined) | i | i | i | i | -89
CCOC(=O)c1c(NC(=O)CSc2cn(CCNC(=O)c3ccc(OC)c(OC)c3)c3ccccc23)sc2c1CCCC2 | i | i | nt | nt | nt
CCSc1ccccc1C(=O)Nc1ccc([N+](=O)[O-])cc1OC | i | i | 40µM | i | i
COC(=O)c1ccccc1NC(=O)CCS(=O)(=O)c1nc(-c2ccc3c(c2)OCO3)cc(C(F)(F)F)n1 | i | i | nt | nt | -63
CCCC(=O)NC(c1cccs1)c1cc(Cl)c2cccnc2c1O (centres undefined) | i | i | i | i | ?
O=C(N/N=C/c1sc(N2CCOCC2)nc1-c1ccccc1)c1ccccc1O | i | i | 40µM | i | ?
COc1cccc(C2C(=O)N(C3CCCCC3)CC(=O)N2Cc2ccc(Cl)cc2)c1 (centres undefined) | i | i | nt | nt | i
Cc1ccc(C(=O)NCCc2ccc(Cl)cc2)cc1-n1c(C)nc2cccnc21 | i | i | nt | nt | i
CCCC(=O)NC(c1ccco1)c1cc(Cl)c2cccnc2c1O (centres undefined) | i | i | i | i | -66
COCC(=O)Nc1ccc([N+](=O)[O-])cc1OC | i | i | i | i | i
[N-]=C=C1C(=S)NC(=O)[C@H]([n+]2ccccc2)[C@H]1c1ccc(Cl)cc1 | i | i | i | 20µM | i
CCCCCCCCCCCCCCCC(=O)OC(C)C | nt | nt | nt | nt | i
COc1ccc(-c2onc(C)c2-c2cscn2)c(O)c1 | i | i | nt | i[15.4 µM] | i
CC(=O)Oc1ccc2c(c1)CC[C@@H]1[C@@H]2CC[C@]2(C)[C@@H](O)CC[C@@H]12 | nt | nt | nt | nt | i
O=C(Nc1nnc(S(=O)(=O)N2CCCC2)s1)c1cccc([N+](=O)[O-])c1 | i | i | 50µM | ? | i
CSc1ccc(CCNC(=O)CCCn2c(=O)c3cccn3c3ccccc32)cc1 | i | i | nt | nt | -75
Cc1nn(-c2ccccc2)c(C)c1NC(=O)COc1ccc(C#N)cc1 | i | i | i | i | i
O=C(NCCc1csc(-c2cccc(F)c2)n1)c1cccs1 | i | i | nt | nt | i
COc1ccc(/C=C2/SC(=S)NC2=O)cc1OCc1ccccc1 | i | i | ? | i[15.4 µM] | i
Cc1ccc(-c2nnc3ccc(SCC(=O)Nc4cc(C)on4)nn23)cc1 | i | i | i | i | i
Cc1ccc(C(=O)N2CCC3(CC2)Oc2ccc(F)cc2C(=O)C32CC(c3cccnc3)=NO2)s1 (centres undefined) | i | i | 35µM | nt | nt
O=c1[nH]c2ccccc2c(=O)n1CCCl | nt | nt | nt | nt | i
CCOc1ccccc1NC(=O)N1CC(C)Oc2ccc(Cl)cc21 (centres undefined) | i | i | nt | nt | -83
SMILES | RXFP1 agonist | PTHR1 agonist | gsp antag | gsp ag | RXFP1 antagonist
Cn1c(=O)n(C)c2cc([N+](=O)[O-])c(N3CCN(S(=O)(=O)c4ccccc4)CC3)cc21 | i | i | 25µM | i | i
CCC1(CC)Cc2ccccc2-c2nc(NN)[nH]c(=O)c21 | i | i | i | i[15.4 µM] | i
Cc1cccc(Nc2nc(-c3ccc(F)cc3)cs2)n1 | i | i | i | i[15.4 µM] | -77.8
COc1ccccc1C1(O)CCN(CC(=O)Nc2nc(-c3ccccc3)cs2)CC1 | i | i | i | i[15.4 µM] | -76
COCCN1C(=O)C(O)=C(C(=O)c2cccs2)C1c1ccccc1 (centres undefined) | i | i | i | 3.5µM | i
O=[N+]([O-])c1ccc(N/N=C/c2sc(N3CCOCC3)nc2-c2ccccc2)c(S(=O)(=O)Nc2ccccc2Cl)c1 | i | i | 4µM | i | i
Cc1ccc(C(=O)Nc2ccc(SC(F)F)cc2)s1 | i | i | nt | i[15.4 µM] | -73
COc1ccc2[nH]c3c(=O)n(Cc4ccc(C(=O)N5CCCCCC5)cc4)c(=S)[nH]c3c2c1 | i | i | i | i | i
O=C(CSc1ccc2nnc(-c3ccncc3)n2n1)Nc1ccc2c(c1)OCCO2 | i | i | i | ? | nt
CCCC(=O)Nc1nc(-c2ccc(Cl)s2)cs1 | i | i | i | i | i
CN(C)S(=O)(=O)c1ccc2nc(NC(=O)c3cccnc3)sc2c1 | i | i | i | i | i
COc1cccc2sc(=NC(=O)CS(=O)(=O)c3ccc(F)cc3)n(C)c12 | i | i | i | i | i
N#C/C(=C\c1ccc([N+](=O)[O-])o1)C(=O)Nc1ccc(F)cc1 | i | i | i | i[15.4 µM] | -68
CCCOc1ccc(/C=N/Nc2ccc(C(=O)O)cc2)c(OCCC)c1 | i | i | 10µM | i[15.4 µM] | ?
Cc1ccc(C2C(C(=O)c3cccs3)=C(O)C(=O)N2c2nnc(C)s2)cc1 (centres undefined) | 20µM | i | i | i[15.4 µM] | i
COc1cc(C2Nc3cccc4cccc(c34)N2)cc(OC)c1OC(C)=O | i | i | i | i | ?
Cc1ccc(NC(=O)N2CCc3cc(S(=O)(=O)N4CCC(C)CC4)ccc32)cc1 | i | ? | nt | nt | i
CC1=NN(c2cccc(C(=O)O)c2)C(=O)/C1=C\C=C/c1ccccc1 | i | i | 28µM | i[15.4 µM] | -75
CN1/C(=C\C(=O)COC(=O)c2ccco2)C(C)(C)c2ccccc21 | i | i | i | i | i
CC1=CC(=O)C=C(C)C1=NOS(=O)(=O)c1ccccc1 | i | i | ? | i | -84
COc1ccc(CN(C)CC(O)COc2ccc(C(=O)c3ccccc3)cc2)c(OC)c1OC (centres undefined) | i | i | i | ? | i
CCc1ccc2nc3c(c(C(=O)O)c2c1)CCC3 | i | i | i | i | i
O=C(CCS(=O)(=O)c1nc(-c2ccc3c(c2)OCO3)cc(C(F)(F)F)n1)Nc1ccccc1F | i | i | nt | nt | i
COc1cc(CN(C(=O)Nc2cccc(Cl)c2)c2ccccn2)cc(OC)c1OC | i | i | nt | nt | nt
CC(=O)c1ccc(N(CC(=O)NC2CCCC2)C(=O)c2csnn2)cc1 | i | i | i | i | -82
Cc1ccc2[nH]c3c(=S)nc[nH]c3c2c1 | 3.5µM | i | i | 11µM | i

High-throughput results from PubChem.
